Data: PubChem BioAssay (Tox21)
Results filed as inconclusive are left out. Calls of active or inactive are those of the source. Unless noted, calls come from the whole dose curve; as a rule, active = well fitted curve in the direction sought with a large enough effect in the repeat runs; inconclusive = weak or mixed curves; inactive = no such curve, though single readings can be large; an effect the other way counts as inactive or inconclusive.

How the values were obtained:
[1] = molecular target: Thyrotropin receptor (Homo sapiens) (UniProt P16473); test: qHTS assay to identify small molecule agonists of the thyroid stimulating hormone receptor (TSHR) signaling pathway (AID 1224843; calls by dose curve; note: nearly all actives have a fitted effect of over 45% in size)
Sequence of Thyrotropin receptor (Homo sapiens) (P16473 whole entry, looked up): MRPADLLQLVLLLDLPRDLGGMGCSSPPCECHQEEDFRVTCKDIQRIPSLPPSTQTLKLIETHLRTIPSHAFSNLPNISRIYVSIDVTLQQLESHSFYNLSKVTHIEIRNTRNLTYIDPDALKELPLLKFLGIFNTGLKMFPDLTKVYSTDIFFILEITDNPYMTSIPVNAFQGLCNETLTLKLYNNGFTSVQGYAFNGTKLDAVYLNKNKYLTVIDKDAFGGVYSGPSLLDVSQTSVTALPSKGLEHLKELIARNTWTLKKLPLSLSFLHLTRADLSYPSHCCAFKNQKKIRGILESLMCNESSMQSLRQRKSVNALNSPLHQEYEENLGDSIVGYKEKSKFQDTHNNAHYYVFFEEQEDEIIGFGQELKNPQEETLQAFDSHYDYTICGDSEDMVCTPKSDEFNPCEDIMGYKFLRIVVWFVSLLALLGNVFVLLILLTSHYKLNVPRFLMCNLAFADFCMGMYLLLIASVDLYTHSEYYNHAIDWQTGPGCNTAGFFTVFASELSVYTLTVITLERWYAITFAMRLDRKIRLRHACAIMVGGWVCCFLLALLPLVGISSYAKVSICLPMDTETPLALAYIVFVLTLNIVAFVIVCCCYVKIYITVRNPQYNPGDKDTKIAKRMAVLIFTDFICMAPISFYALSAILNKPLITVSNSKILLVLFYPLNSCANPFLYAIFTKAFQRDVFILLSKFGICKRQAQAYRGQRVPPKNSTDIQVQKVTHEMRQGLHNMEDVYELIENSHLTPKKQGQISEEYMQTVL
Outline: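 TSHR-HEK293 cells in agonist mode, 30 min room-temperature step, then cAMP measured by competitive HTRF (cAMP-d2 with anti-cAMP cryptate) after 1 h at room temperature. Tested at 15 concentrations in triplicate.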

[2] = qHTS assay to identify small molecule agonists of the hypoxia (HIF-1) signaling pathway (AID 1224846; active = well fitted activation curve with a large enough effect in the signal ratio in the repeat runs, not every such curve was filed as active; the % refers to the signal ratio)
Outline: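 Steps: seed ME-180 HRE-bla cells (2,000/well, 0.5% dialyzed FBS); incubate 5 hrs at 37C; pin-transfer compounds or DMSO; incubate 17 hrs; add LiveBLAzer B/G substrate CCF4-AM; measure reporter activation by FRET.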

[3] = qHTS assay to identify small molecule agonists of H2AX - cell viability counter screen (AID 1224847; calls by dose curve; note: top concentration of the series differs between compounds; nearly all actives have a fitted effect of over 30% in size)
Outline: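 Viability of CHO-K1 (wild type) cells after 3 hr compound exposure was measured by CellTiter-Glo luminescence.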

[4] = qHTS assay to identify small molecule antagonists of the estrogen related receptor (ERR) signaling pathway from Tox21 library (AID 1224848); note: nearly all actives have a fitted effect of over 50% in size
Outline: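 ERR reporter cell line (from NTP) seeded 2,000 cells/well, rested 6 h at 37 C/5% CO2, then pin-dosed with compounds in DMSO. After 18 h at 37 C, ONE-Glo added; luminescence read after 30 min at room temperature.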

[5] = qHTS assay to identify small molecule agonists of the estrogen related receptor (ERR) signaling pathway from Tox21 library (AID 1224849; calls by dose curve; note: nearly all actives have a fitted effect of over 15% in size); conditions: ERR reporter cell line, ONE-Glo luciferase, 18 h; at 92.4 µM (top of the series) unless noted
Outline: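 Agonist signal is luciferase luminescence from an ERR reporter cell line treated 18 h at 37 C with DMSO-dissolved compounds, read 30 min after ONE-Glo addition at room temperature.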

[6] = qHTS RealTime-Glo MT Cell Viability Assay in HepG2 cells - 24 hour (AID 1224867); note: nearly all actives have a fitted effect of over 50% in size
Outline: (§1)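 Cells + NanoLuc/prosubstrate dispensed (600 cells/well) → 5 h at 37 C/5% CO2 → compounds in DMSO transferred → 40 h incubation at 37 C, luminescence read at 0, 8, 16, 24, 32, 40 h.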

[7] = qHTS RealTime-Glo MT Cell Viability Assay in HEK293 cells - 32 hour (AID 1224868); note: nearly all actives have a fitted effect of over 50% in size; note: potency is the fitted concentration of half-maximal effect
Outline: (§2)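 Tox21 10K qHTS, HEK293, 600 cells/well, RealTime-Glo reagent co-dispensed with cells; 5 h preincubation, compound by pintool, 37 C, luminescence at 0–40 h.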

[8] = A CellTox Green Cytotoxicity Assay to monitor cytotoxicity in HEK293 cells - 0 hour (AID 1224869); note: nearly all actives have a fitted effect of over 50% in size
Outline: (§3)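 Cytotoxicity was tracked continuously in HEK293 cells by a DNA-binding dye excluded from viable cells. Compounds were transferred in DMSO 5 h after seeding; fluorescence was recorded at intervals up to 40 h.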

[9] = qHTS RealTime-Glo MT Cell Viability Assay in HepG2 cells - 40 hour (AID 1224870); note: nearly all actives have a fitted effect of over 50% in size
Outline: (§4)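 HepG2 cells (600/well) mixed with RealTime-Glo MT reagent, settled 5 h at 37 C/5% CO2 before compound addition. Nonlytic NanoLuc luminescence from viable-cell prosubstrate reduction read repeatedly during 40 h treatment at 37 C.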

[10] = A CellTox Green Cytotoxicity Assay to monitor cytotoxicity in HEK293 cells - 40 hour (AID 1224871); note: nearly all actives have a fitted effect of over 45% in size
Outline: as §3

[11] = qHTS RealTime-Glo MT Cell Viability Assay in HEK293 cells - 40 hour (AID 1224874); conditions: RealTime-Glo luminescence; max response: active compounds read low; note: nearly all actives have a fitted effect of over 50% in size; note: potency is the fitted concentration of half-maximal effect
Outline: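 Nonlytic bioluminescent viability monitoring. HEK293 at 600 cells/well with reagent; 5 h settle; compound transfer by pintool; plates held at 37 C and read at set time points.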

[12] = A CellTox Green Cytotoxicity Assay to monitor cytotoxicity in HEK293 cells - 24 hour (AID 1224875); note: nearly all actives have a fitted effect of over 45% in size; note: potency is the fitted concentration of half-maximal effect
Outline: as §3

[13] = A CellTox Green Cytotoxicity Assay to monitor cytotoxicity in HepG2 cells - 16 hour (AID 1224876); note: nearly all actives have a fitted effect of over 45% in size
Outline: (§5)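 Real-time, homogeneous cytotoxicity readout: dead-cell DNA staining by CellTox Green in HepG2 monolayers, fluorescence measured at timed intervals up to 40 h of continuous compound exposure.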

[14] = qHTS RealTime-Glo MT Cell Viability Assay in HepG2 cells - 32 hour (AID 1224877); note: nearly all actives have a fitted effect of over 55% in size; note: potency is the fitted concentration of half-maximal effect
Outline: as §1

[15] = A CellTox Green Cytotoxicity Assay to monitor cytotoxicity in HepG2 cells - 24 hour (AID 1224878); note: nearly all actives have a fitted effect of over 45% in size
Outline: as §5

[16] = A CellTox Green Cytotoxicity Assay to monitor cytotoxicity in HepG2 cells - 40 hour (AID 1224879); note: nearly all actives have a fitted effect of over 40% in size
Outline: as §5

[17] = qHTS assay to identify small molecule agonists of H2AX (AID 1224845; active = well fitted activation curve with a large enough effect in the signal ratio in the repeat runs, not every such curve was filed as active; the % refers to the signal ratio)
Outline: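 Wild-type CHO-K1 cells, plated overnight, exposed 3hr at 37C to 15 concentrations (0.76% DMSO final). Lysed, then HTRF anti-pH2AX (S139) cryptate and anti-H2AX-d2 antibodies, 24 hr room temperature; 665/620 nm emission read.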

[18] = qHTS RealTime-Glo MT Cell Viability Assay in HEK293 cells - 16 hour (AID 1224872); note: nearly all actives have a fitted effect of over 50% in size; note: potency is the fitted concentration of half-maximal effect
Outline: as §2

[19] = qHTS RealTime-Glo MT Cell Viability Assay in HepG2 cells - 8 hour (AID 1224873); note: nearly all actives have a fitted effect of over 55% in size
Outline: as §4

[20] = qHTS assay to identify small molecule agonists of the hypoxia (HIF-1) signaling pathway - cell viability counter screen (AID 1224844; calls by dose curve; note: nearly all actives have a fitted effect of over 50% in size)
Outline: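 Tox21 10K compounds were added to HRE-bla ME-180 cells (0.5% dialyzed FBS) and incubated 17 hrs at 37C; ATP-based CellTiter-Glo luminescence then reported cell viability in the same wells.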
% is set by controls: 0 for no effect and ±100 for the full control effect.

Nc1nc2c(ncn2CCC(CO)CO)c(=O)[nH]1
inactive: outcome [1] | outcome [2] | Potency [3] | Potency [4] | activity change, positive = activation [5] -1.99% [at 42.5 µM] | outcome [6] | Potency [7] | Potency [8] | Potency [9] | Potency [10] | max response [11] 0.17% | Potency [12] | Potency [13] | Potency [14] | Potency [15] | Potency [16]

Nc1cc(C(Cl)=C(Cl)Cl)c(S(N)(=O)=O)cc1S(N)(=O)=O
inactive: outcome [1] | outcome [17] | Potency [3] | outcome [6] | Potency [7] | Potency [8] | Potency [10] | Potency [18] | outcome [19] | max response [11] -0.745% | Potency [12] | Potency [13] | Potency [15] | Potency [16]

CC(C)(C)C(=O)/C=C/c1ccc(Cl)cc1
inactive: outcome [1] | outcome [2] | Potency [3] | Potency [4] | activity change, positive = activation [5] 1.54% | outcome [6] | Potency [8] | Potency [9] | Potency [18] | outcome [19] | max response [11] -0.497% | Potency [12] | Potency [13] | Potency [15] | Potency [16]

CSc1nc(NC2CC2)nc(NC(C)(C)C)n1
inactive: Potency [20] | outcome [17] | outcome [2] | Potency [3] | outcome [6] | Potency [8] | Potency [9] | Potency [10] | outcome [19] | Potency [12] | Potency [13] | Potency [15] | Potency [16]
active: Potency [7] 24.5 µM | Potency [18] 24.5 µM | Potency [11] 24.5 µM

C=C(C)C(=O)NCCCN(C)C
active: Potency [12] 34.7 nM
inactive: Potency [20] | outcome [17] | outcome [2] | Potency [3] | outcome [6] | Potency [7] | Potency [8] | Potency [10] | Potency [18] | outcome [19] | max response [11] 9.44% | Potency [13] | Potency [14] | Potency [15] | Potency [16]

CC(C)CCCC(C)CCCC(C)CCCCC(C)CCCC(C)CCCC(C)C (stereo not drawn)
inactive: outcome [1] | outcome [17] | outcome [2] | Potency [3] | outcome [6] | Potency [7] | Potency [8] | Potency [9] | Potency [10] | outcome [19] | max response [11] 3.24% | Potency [12] | Potency [13] | Potency [14] | Potency [15] | Potency [16]

CC(C)[N+](C)(C)CC(O)COc1cccc2ccccc12 (stereo not drawn)
inactive: outcome [1] | outcome [17] | outcome [2] | Potency [3] | outcome [6] | Potency [7] | Potency [10] | Potency [18] | max response [11] 6.37% | Potency [12] | Potency [13] | Potency [15] | Potency [16]

CCC(C)OC(=O)N1CCCCC1CCO (stereo not drawn)
inactive: Potency [20] | outcome [17] | outcome [2] | Potency [3] | Potency [4] | activity change, positive = activation [5] 2.44% | outcome [6] | Potency [8] | Potency [10] | Potency [18] | max response [11] -15.9% | Potency [12] | Potency [13] | Potency [14] | Potency [15] | Potency [16]

CCN(CC)C(=O)c1ccc(O)c(OC)c1
inactive: Potency [20] | outcome [17] | Potency [3] | outcome [6] | Potency [7] | Potency [8] | Potency [10] | Potency [18] | outcome [19] | max response [11] 1.73% | Potency [12] | Potency [13] | Potency [15] | Potency [16]

Cc1ccc(Nc2ccc(O)c3c2C(=O)c2ccccc2C3=O)cc1
inactive: Potency [20] | outcome [2] | Potency [3] | outcome [6] | Potency [8] | Potency [9] | Potency [10] | outcome [19] | max response [11] 7.86% | Potency [12] | Potency [13] | Potency [14] | Potency [15] | Potency [16]

CCCCCCCCCCCCI
inactive: outcome [17] | outcome [2] | Potency [3] | Potency [7] | Potency [8] | Potency [10] | Potency [18] | max response [11] -9.8% | Potency [12] | Potency [13] | Potency [15] | Potency [16]
active: Potency [14] 24.7 µM
